From the supplement of paper PMC12636033
± gives the standard deviation of the averaged measurements. Over roughly 33,000 sequences, “E-score (rank enrichment, -0.5 to 0.5)” has its median near -0.0075; the highest 2% begin near 0.23. The entries come from a sample that favours the highest values as a whole.

test system: WT Max(13-93) synthetic (M65Nle); test: PBM 8-mer E-score (E-score (rank enrichment, -0.5 to 0.5)); higher = stronger preferential binding
Procedure: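 Protein binding microarray (universal PBM chip covering all 10-mers in fixed probe flanks) with chemically synthesized human Max(13-93) bHLH-LZ analogs (not full-length Max) bearing noncanonical residues (hArg, Tha, Aib, Nle at 65) and aromatic Cys staples. Read-out per 8-mer (and its reverse complement): E-score (rank-based enrichment, -0.5 to 0.5) and Z-score of median probe intensity.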

Sequence | PBM 8-mer E-score
TACGGTCA | -0.0681 ± 0.052
CCTACTAA | -0.0419 ± 0.0019
AGACAACG | 0.246 ± 0.068
CAATCACC | 0.0883 ± 0.0053
CAAGCATC | 0.00917 ± 0.063
AGAGTACG | -0.124 ± 0.0062
CGTTCGTA | 0.0244 ± 0.0097
GCTCACTA | 0.105 ± 0.0026
ATGTGGAG | 0.1647 ± 0.0014
CACTTAGG | -0.0583 ± 0.16
AATAGGCA | 0.118 ± 0.0074
TAGGCCAA | -0.0597 ± 0.035
GTTGTTTA | 0.212 ± 0.071
CTGGTCCA | -0.128 ± 0.094
ATGCATCA | 0.254 ± 0.0073
CCTGATGA | -0.114 ± 0.085
TTAAATAA | 0.12 ± 0.035
ACTTGCTA | 0.0291 ± 0.18
CACGAGAA | 0.12 ± 0.075
CTGCGTGC | -0.0949 ± 0.0091
ACGTGGAT | 0.383 ± 0.044
ATCACCCC | 0.117 ± 0.11
AGAAGAAA | -0.0012 ± 0.042
CTGTAATA | 0.0153 ± 0.064
CAGTATCG | -0.0719 ± 0.0012
CCCCCCGA | -0.154 ± 0.12

Sequence | PBM 8-mer E-score
CTCGAAAG | -0.184 ± 0.043
AACGCATC | 0.0593 ± 0.014
CAGAACCA | -0.0491 ± 0.0095
CCGGCAAC | -0.301 ± 0.024
AAATATGT | 0.124 ± 0.078
GACTATAA | 0.13 ± 0.0092
AATAACTA | 0.125 ± 0.0044
GAGTGGGA | -0.0159 ± 0.0035
ATTGCGTA | 0.188 ± 0.035
ATTGTCTC | -0.142 ± 0.088
CATCATAA | 0.168 ± 0.045
CTACGTCC | -0.0109 ± 0.12
CCATAACA | 0.236 ± 0.036
ACCCAGCT | -0.00912 ± 0.022
CCATGTAG | 0.14 ± 0.045
CCGTGCTA | -0.0393 ± 0.0021
AGTCACAC | 0.0956 ± 0.0018
CTACCTAA | 0.0741 ± 0.11
GCGTCTCA | -0.13 ± 0.025
CTATTCAC | -0.0152 ± 0.017
CATGTTGA | 0.256 ± 0.1
AAAGCATG | 0.303 ± 0.017
TATAATAA | 0.2203 ± 0.00023
ACTATATC | 0.21 ± 0.015
AGATGACT | -0.172 ± 0.045
CGTACACA | 0.15 ± 0.012

Sequence | PBM 8-mer E-score
ACCACGTG | 0.4956 ± 0.0014
CATCGGAA | -0.106 ± 0.077
AGGTGGTC | -0.0706 ± 0.0051
ACACGTGC | 0.4859 ± 0.0013
ACCCAGAG | -0.0559 ± 0.026
CGTATACC | -0.109 ± 0.063
CCAGCCCA | -0.176 ± 0.14
AATATAAT | 0.156 ± 0.023
AGGTGTTC | 0.0938 ± 0.013
ACGTAAAG | 0.281 ± 0.033
ATTTGTTA | 0.0868 ± 0.01
ACGTGGAA | 0.271 ± 0.053
GGATGACA | -0.00576 ± 0.064
TCAAACCA | 0.172 ± 0.063
CCTTTAGC | -0.065 ± 0.16
ACACGCGT | 0.325 ± 0.013
GTAAAACA | 0.142 ± 0.14
ATAAATAC | 0.295 ± 0.022
CTGATCAG | -0.107 ± 0.14
ACAGCGTA | -0.0609 ± 0.029
CCAGGCGG | -0.0313 ± 0.028
ACATGCGG | 0.14 ± 0.056
AATTTATG | 0.237 ± 0.005
GCGTGCAC | 0.215 ± 0.033
CCGCCCCC | -0.124 ± 0.051
CCTACAGA | -0.0418 ± 0.11

Sequence | PBM 8-mer E-score
TGGGCACA | 0.0612 ± 0.062
AACCCGCT | 0.00053 ± 0.075
GTGTCTGA | 0.00783 ± 0.11
ATAATGCA | 0.161 ± 0.072
GTATAAAA | 0.2289 ± 0.0018
ACATATCA | 0.252 ± 0.013
AAACCAGC | -0.182 ± 0.12
AACGTGCA | 0.283 ± 0.044
GTGTGTTA | 0.242 ± 0.099
ATCATAAG | 0.172 ± 0.039
CATGCTGA | 0.169 ± 0.029
ACCCACGT | 0.359 ± 0.02
GACGCGGC | -0.164 ± 0.043
GTATGATA | 0.235 ± 0.0072
AATGCCTG | -0.0228 ± 0.16
AACGTGTA | 0.26 ± 0.0055
ATAACATG | 0.231 ± 0.01
CTCTAATC | -0.0502 ± 0.086
AATGCATG | 0.257 ± 0.054
ATGGTAAT | 0.24 ± 0.019
AGGACGGC | -0.0864 ± 0.17
ATGTTCAC | -0.109 ± 0.027
ATTAAATA | 0.174 ± 0.085
CCGGCGTA | -0.17 ± 0.049
ACTAACCT | 0.0869 ± 0.06
ACCACCTC | 0.0118 ± 0.00067

Sequence | PBM 8-mer E-score
AGACACCC | -0.159 ± 0.022
ATAGGTAA | 0.0523 ± 0.015
TATGCTGA | -0.0828 ± 0.1
CTACATAA | 0.0655 ± 0.2
AACCTAGT | -0.18 ± 0.029
GCACGTGA | 0.4391 ± 0.0016
ATAATTAG | 0.237 ± 0.16
CTGCTGTA | -0.271 ± 0.066
AGCATGTG | 0.295 ± 0.0053
CACGCATG | 0.184 ± 0.066
ACATGGTC | 0.319 ± 0.016
AAGGCTCC | -0.199 ± 0.056
AATAAAAA | 0.256 ± 0.11
CATCATGA | 0.0797 ± 0.1
CAAAACGA | 0.0654 ± 0.066
GCCAACGA | -0.0918 ± 0.043
ACCATGAT | 0.136 ± 0.019
TACGAGTA | 0.173 ± 0.023
GACCTTAC | -0.127 ± 0.056
ATGTTTGG | 0.147 ± 0.042
CCTCGCGA | -0.00258 ± 0.05
CCTCAGGC | -0.057 ± 0.056
GTTAATTA | 0.13 ± 0.14
AACATGCA | 0.202 ± 0.039
ACATTGTA | 0.153 ± 0.06
CCCGTGTA | 0.183 ± 0.1

Sequence | PBM 8-mer E-score
CACCTTCA | -0.109 ± 0.0089
CAACGTGA | 0.259 ± 0.05
AAACGCAG | -0.069 ± 0.017
CATATGCG | 0.252 ± 0.015
ATACAAAA | 0.265 ± 0.02
GCTCTGAC | -0.2596 ± 0.00028
TCTTGGAA | -0.078 ± 0.026
GTCATAAC | 0.0805 ± 0.074
ATACGTGA | -0.00216 ± 0.0077
ATCACGAA | 0.0216 ± 0.013
ATTAACTC | 0.16 ± 0.064
CTGTGCAC | -0.091 ± 0.017
AACACATT | 0.13 ± 0.017
TAAGACAA | 0.26 ± 0.04
CCGCTGAC | -0.231 ± 0.04
ACATGGGA | 0.135 ± 0.03
CTTGTAGA | -0.146 ± 0.15
CGGATGAC | 0.00616 ± 0.15
ATGTGTTA | 0.275 ± 0.015
AGCACGTG | 0.4878 ± 0.00074
AAACGTTC | 0.138 ± 0.043
AGAGGCTC | -0.129 ± 0.083
AATACCAC | 0.232 ± 0.0071
ACGTGTCA | 0.3263 ± 0.0031
ACGTGGAC | 0.331 ± 0.0084
CACAACAC | 0.162 ± 0.014

Sequence | PBM 8-mer E-score
TCCTTTCA | 0.177 ± 0.086
GACCCCGC | -0.0133 ± 0.0045
GGCATGCA | 0.0781 ± 0.042
CCGTGCGC | 0.0359 ± 0.14
ATGCACAA | 0.14 ± 0.051
ACCTATCT | 0.211 ± 0.065
CAAAACAC | 0.073 ± 0.066
CATACAAC | 0.162 ± 0.012
GAGATGCC | 0.078 ± 0.063
CTGGACAA | -0.0424 ± 0.18
AAATATTA | 0.219 ± 0.04
ATAAAACG | 0.163 ± 0.16
AAAATACA | 0.0792 ± 0.0013
AATGGGAA | 0.0482 ± 0.059
AGGTGGGA | 0.0263 ± 0.046
ATATATAA | 0.246 ± 0.086
GAATTGCA | 0.06 ± 0.059
AAGAACAG | 0.137 ± 0.033
ATACATGG | 0.134 ± 0.045
TGAGCTCA | -0.206 ± 0.065
